Inhibition data for 35 compounds are collected here from ChEMBL document CHEMBL3433997, “St. Jude Leishmania screening dataset” (2016).

Format in all cases: functional
The target of experiment [1] is Solute carrier family 2, facilitated glucose transporter member 1 (Homo sapiens) (UniProt P11166). Kind of experiment: ST_JUDE_LEISH: Cytotoxicity at 2uM final concentration against transgenic Leishmania Mexicana promastigotes LmGLUT1 that are glucose transport deficient and complemented with the human glucose transporter GLUT1. Activity is measured by DNA content using SYBR green in vitro.

For experiment [2], the target named is Hexose transporter 1 (Plasmodium falciparum) (UniProt O97467). Put plainly: ST_JUDE_LEISH: Cytotoxicity at 2uM final concentration against transgenic Leishmania Mexicana promastigotes LmPfHT that are glucose transport deficient and complemented with the Plasmodium falciparum hexose transporter. Activity is measured by DNA content using SYBR green in vitro.

Experiment [3] has as its target Glucose transporter (Leishmania mexicana) (UniProt O61059). Put plainly: ST_JUDE_LEISH: Cytotoxicity at 2uM final concentration against transgenic Leishmania Mexicana promastigotes LmGT2 that are glucose transport deficient and complemented with the L. Mexicana glucose transporter 2. Activity is measured by DNA content using SYBR green in vitro.

Sequence of Solute carrier family 2, facilitated glucose transporter member 1 (Homo sapiens) (P11166 whole entry): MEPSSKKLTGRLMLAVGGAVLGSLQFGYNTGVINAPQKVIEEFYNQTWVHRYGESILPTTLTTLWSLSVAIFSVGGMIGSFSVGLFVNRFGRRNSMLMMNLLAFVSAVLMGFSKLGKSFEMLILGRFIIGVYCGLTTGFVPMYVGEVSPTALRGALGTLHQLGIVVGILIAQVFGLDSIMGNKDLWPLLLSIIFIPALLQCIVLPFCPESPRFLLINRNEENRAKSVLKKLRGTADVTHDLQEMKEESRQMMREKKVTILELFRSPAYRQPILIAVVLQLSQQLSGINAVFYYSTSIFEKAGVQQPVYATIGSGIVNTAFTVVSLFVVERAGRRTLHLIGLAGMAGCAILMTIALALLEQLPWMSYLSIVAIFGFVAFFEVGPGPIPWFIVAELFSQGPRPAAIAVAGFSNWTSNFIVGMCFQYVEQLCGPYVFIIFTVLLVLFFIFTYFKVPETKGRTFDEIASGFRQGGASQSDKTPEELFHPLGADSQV

Regarding `O=C(Nc1cccc(-c2ccc(CN3CCCC3)cc2)c1)c1cccc(Cl)c1`, the figures for the inhibition in experiment [1], in experiment [2] and in experiment [3] were -0.6%, 0.05% and 0.25%, respectively.

With `COc1ccc(-c2cccc(NC(=O)c3cccc(C#N)c3)c2)cc1CN(C)CCO`, the values for the inhibition in experiment [1], in experiment [2] and in experiment [3] were 3.7%, 5.06% and 5.5%, respectively.

On to `Cc1cccc(Nc2nc(N[C@@H]3CCCNC3)nc3cc[nH]c(=O)c23)c1`, for which the inhibition turned out to be 92.3% in experiment [1], 85.2% in experiment [2] and 83.4% in experiment [3].

For the compound `COc1cc2nc(Cl)nc(Nc3ccncc3)c2cc1OC`, the inhibition in experiment [1] is 0.52%; in experiment [2] it was -0.73%; in experiment [3] it was -1.27%.

Take `FC(F)(F)c1ccc2[nH]c(-c3ccc(-c4ccc(CN5CCN(c6ccncc6)CC5)cc4)cc3)nc2c1`: the inhibition in experiment [1] stood at 77.4%; in experiment [2], 85.7%; in experiment [3] it was 69%.

On to `COc1ccc2c(NN=Cc3ccc(N(C)C)cc3)ccnc2c1`, for which the inhibition came to 10.8% in experiment [1], 10.8% in experiment [2] and 8.44% in experiment [3].

Regarding `CCC(C)(C)C1CCc2[nH]c3ccccc3c(=O)c2C1` (stereo not given), the inhibition in experiment [1] came out at 9.6%; in experiment [2], 26.9%; in experiment [3] it was 6.59%.

As to `O=C(Nc1ccc(-c2nc3ccccc3[nH]2)cc1)C1CCN(Cc2cccc(F)c2F)CC1`, the inhibition in experiment [1] is 24.2%; in experiment [2] it was 28.4%; in experiment [3] it was 16%.

In the case of `CNC(=O)c1cnc(Nc2ccc(N3CCN(C)CC3)cc2)nc1Nc1ccccc1OC`, the inhibition in experiment [1] was 4.96%; in experiment [2], 4.09%; in experiment [3], 3.41%.

Regarding `O=C(NCc1ccc(Cl)c(Cl)c1)c1ccc(-c2nc3ccc(Cl)cc3[nH]2)cc1`, the inhibition in experiment [1] was 4.45%; in experiment [2] it was 9.23%; in experiment [3] it was 3.4%.

On to `Cc1cc(N[C@@H](Cc2ccccc2)C(=O)NCc2cccc(F)c2)nc(NCCOc2ccccc2)n1`, for which the inhibition is 4.2% in experiment [1], -1.41% in experiment [2] and -0.15% in experiment [3].

For `COc1ccc(C2CC(c3cccs3)=NN2C(=O)CNc2cccc(C#N)c2)cc1OC` (stereo not given), the inhibition in experiment [1] was found to be 7.28%; in experiment [2], 14.4%; in experiment [3] it was 2.41%.

Turning to `COc1cc(CN=C(S)NN=C(C)c2ccccn2)cc(OC)c1OC`, the inhibition in experiment [1] worked out at 5.41%; in experiment [2], 1.2%; in experiment [3], 2.59%.

As for `N#Cc1ccc(-c2cnc3ccc(NCc4ccc(S(N)(=O)=O)cc4)nn23)cc1`, the inhibition in experiment [1] is 2.42%; in experiment [2], 1.16%; in experiment [3], 0.38%.

As for `Cc1cccc(-n2c(=O)c3c4c(sc3n3c(SCCC(C)C)nnc23)CCCC4)c1`, the inhibition was 0.75% in experiment [1], 1.59% in experiment [2] and -0.43% in experiment [3].

With `COc1cc(OC)c(NC(=O)COc2ccc(C)cc2)cc1Cl`, the inhibition was 1.6% in experiment [1], 1.59% in experiment [2] and 3.07% in experiment [3].

For the compound `Nc1nc(N)c2cc(NS(=O)(=O)c3ccc(-c4ccccc4)cc3)ccc2n1`, the figures for the inhibition in experiment [1], in experiment [2] and in experiment [3] were 4.33%, 3.47% and 3.56%, respectively.

As to `Oc1cc(NC[C@H]2CCC[C@@H]2NCc2cc(Br)cc(Br)c2)nc2ccccc12`, the inhibition came out at 2.99% in experiment [1], 4.07% in experiment [2] and 3.27% in experiment [3].

In the case of `COc1cc2nc(SCCCC#N)n(C3CCCCCC3)c(=N)c2cc1OC`, the inhibition in experiment [1] came to 7.27%; in experiment [2] it was 5.84%; in experiment [3], 2.84%.

Consider `Cc1cc(N[C@@H](Cc2ccccc2)C(=O)NCCOc2ccccc2)nc(NCCc2ccc(F)cc2)n1`, for which the results for the inhibition in experiment [1], in experiment [2] and in experiment [3] were 15.1%, 11.7% and 10.1%, respectively.

As to `COc1c(Br)cc(Br)cc1C(C)=O`, the inhibition in experiment [1] was 3.62%; in experiment [2], 3.58%; in experiment [3] it was -0.79%.

As for `Cn1cccc1C(=O)C(=O)Nc1ccc(-c2ccc(-c3nc4cc(F)ccc4[nH]3)cc2)cc1`, the inhibition in experiment [1] is 8.15%; in experiment [2], -0.07%; in experiment [3], -0.45%.

Take `Cc1cc(=O)c2cc(Oc3ccc(OC(F)(F)F)cc3)ccc2[nH]1`: the results for the inhibition in experiment [1], in experiment [2] and in experiment [3] were -0.06%, 0.96% and -1.19%, respectively.

Consider `N#Cc1ccc(-c2ccc(C(=O)NCCCCN3CCC(c4cc(Br)c5c(c4OCC(N)=O)CCCC5)CC3)cc2)cc1`, for which the inhibition is 2.88% in experiment [1], 1.24% in experiment [2] and -0.04% in experiment [3].

For the compound `CC1CN(C(=O)c2sc3ccccc3c2Cl)CC(C)O1` (stereo not given), the inhibition is -2.33% in experiment [1], 0.96% in experiment [2] and 0.74% in experiment [3].

On to `O=C(Nc1ccc(Cl)c(C(F)(F)F)c1)NC1CCN(CCCCCNC(=O)C2CC2c2ccc(Cl)c(Cl)c2)CC1` (stereo not given), for which the inhibition was determined as 7.55% in experiment [1], 9.26% in experiment [2] and 6.43% in experiment [3].

For `Cc1cc(NCCC(=O)Nc2ccccc2)nc(NCCc2cccs2)n1`, the results for the inhibition in experiment [1], in experiment [2] and in experiment [3] were 4.03%, 2.26% and -0.18%, respectively.

For the compound `Cc1nc(C)c(-c2ccc(Oc3cc(Cl)cc(Cl)c3)cc2)c(O)c1Cl`, the inhibition was found to be 2.68% in experiment [1], 3.03% in experiment [2] and 0.49% in experiment [3].

Turning to `O=C(NCC1CCN(CC2CCCCC2)C1)c1cc(-c2cccc(C(F)(F)F)c2)cs1` (stereo not given), the inhibition in experiment [1] is -1.1%; in experiment [2], -0.44%; in experiment [3] it was -2.1%.

Take `CNCCNCc1ccc(-c2cccc(-c3nc4cc(F)ccc4[nH]3)c2)cc1`: the inhibition in experiment [1] turned out to be 2.53%; in experiment [2] it was 3.78%; in experiment [3] it was 3.03%.

Turning to `CO/C(=C\C=C\c1cc2cc(Cl)c(Cl)cc2[nH]1)C(=O)NCCCN(C)CCN(C)c1ccccc1`, the inhibition was 4.46% in experiment [1], 3% in experiment [2] and 1.47% in experiment [3].

Regarding `Nc1nc(-c2ccc3c(Nc4ccc(F)c(Cl)c4)ccnc3c2)cs1`, the inhibition in experiment [1] amounted to 3.22%; in experiment [2], 4.08%; in experiment [3], 3.86%.

Take `CCc1cc2c(=O)c(-c3nc(C)cs3)c(N)oc2c(CN2CCCCC2)c1O`: the results for the inhibition in experiment [1], in experiment [2] and in experiment [3] were 3.22%, 2.22% and 3.34%, respectively.

Regarding `O=C1C(c2ccccc2)=C(Nc2cccc(OC(F)(F)C(F)F)c2)c2ccccc21`, the figures for the inhibition in experiment [1], in experiment [2] and in experiment [3] were 5.8%, 4.03% and 1.33%, respectively.

In the case of `CC(C)C1CCc2nc(N)nc(N)c2C1` (stereo not given), the figures for the inhibition in experiment [1], in experiment [2] and in experiment [3] were 2.52%, 4.4% and 0.91%, respectively.
